SARS PLpro yeast: inhibitors of SARS-CoV papain-like protease in yeast; S. cerevisiae expressing SARS-CoV PLpro, growth rescue; Potency, µM (series often up to 32.9 µM), usual class: activators; actives 0.19% (n = 330,000); AID 485353; note: nearly all actives have a fitted effect of over 55% in size
NS1 function inh: blocks influenza NS1 protein function; Potency, µM (titrated, usually from 46.1 µM); actives 0.4% (n = 270,000); AID 2326; note: actives are rising curves; nearly all actives have a fitted effect of over 50% in size
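In this qHTS, NS1 from influenza A is expressed in budding yeast, where it slows growth. Cells are switched from glucose to 2% galactose medium (pH 6.0, -URA), treated with compound, and growth recovery is read at OD600.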
AMA1-RON2 inh: AMA1-RON2 (P. falciparum) interaction inhibition; AlphaScreen AMA1-biotinylated RON2 peptide binding; Potency, µM (highest dose often 58.2 µM), most hits filed as inhibitors; actives 0.2% (n = 360,000); AID 720542; active = well fitted inhibition curve with a large enough effect; inconclusive = small, poorly fitted or top-dose-only effect; inactive = no such curve, though single readings can be large or run the other way; note: nearly all actives have a fitted effect of over 45% in size
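AMA1 (3D7) with his tag at 25 nM final met compounds first, then biotinylated RON2 peptide at 25 nM; detection used donor plus acceptor beads, 10 µg/mL apiece, read by AlphaScreen after 30 min at room temperature.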
Flu NS1 inh: validation of influenza NS1 protein function inhibitors; activity change, negative = inhibition, % at 32.9 µM; shares compounds with NS1 function inh; 1,400 tested, under 10 active; influenza NS1 function cell assay, 15-point titration
Of the large screens only hits and unclear results are named; the others gave an inactive call (follow-up assays come after a bar, where shown). The list is not random: actives were taken first. Their share in the collection is about 0.65%. Unless noted, calls come from the whole dose curve.

COc1ccc2nc(SCC(=O)NCc3ccccc3)[nH]c2c1	none
Cc1cc(C(=O)Nc2nnc(C3CCCCC3)s2)no1	none (no result: SARS PLpro yeast)
CCOC(=O)c1ccccc1NC(=O)C=C(C)C	none
CCn1c(SCC(=O)NCc2ccco2)nnc1-c1ccncc1	none (no result: NS1 function inh, AMA1-RON2 inh)
Cn1c(COc2ccc(Cl)cc2Cl)nnc1SCC(=O)NCC1CCCO1 (configuration not stated)	none
Cc1ccc(SCC(=O)Nc2ccc3c(c2)C(=O)NC3=O)cc1	none (no result: NS1 function inh)
OC(CNCC(c1ccco1)N1CCCCC1)c1ccccc1 (configuration not stated)	NS1 function inh 2.24µM | Flu NS1 inh inactive
Cc1ccccc1-c1nc2ccccc2c(=O)n1/N=C/c1ccc([N+](=O)[O-])cc1	none (no result: SARS PLpro yeast, NS1 function inh)
Cc1cc(C(=O)Cn2nnc(-c3ccc(Cl)cc3)n2)c(C)n1CC1CCCO1 (configuration not stated)	NS1 function inh 7.9µM | Flu NS1 inh inactive
Cc1csc(NC(=O)C(Cc2ccccc2)n2cccc2)n1 (configuration not stated)	none
C[C@H](CO)N1C[C@H](C)[C@@H](CN(C)C(=O)NC2CCCCC2)Oc2c(NC(=O)Nc3ccccc3)cccc2C1=O	none (no result: NS1 function inh)
Nc1cccc(C2=Nc3cccc4cccc(c34)N2)c1	none
COc1ccc(NC(=O)/C(C#N)=C/c2ncc([N+](=O)[O-])n2C)c(OC)c1	none
Cn1c(N)c(N2CCCCC2)c(=O)n(CC(=O)Nc2cccc(C#N)c2)c1=O	none (no result: NS1 function inh)
Oc1ccc(COC2CCCC2)c2cccnc12	none (no result: NS1 function inh, AMA1-RON2 inh)
CCOC(=O)c1ccc(S(=O)(=O)NNc2ccc(C(F)(F)F)cn2)cc1	none (no result: NS1 function inh)
Cc1ccc(C2C(N)C(=O)N2c2ccc(C)cc2)cc1 (configuration not stated)	none
Cc1ccc(-c2nc(CS(=O)(=O)CC(=O)NC3CCCCC3C)c(C)o2)cc1 (configuration not stated)	NS1 function inh 3.16µM | Flu NS1 inh inactive
CSc1ccccc1NC(=O)C(C)N(C)CC(=O)N1CCN(Cc2ccccc2)CC1 (configuration not stated)	none (no result: SARS PLpro yeast, NS1 function inh)
CC(=O)N1CCCc2cc(S(=O)(=O)N3CCCC(C(=O)N4CCN(c5ccccc5)CC4)C3)ccc21 (configuration not stated)	NS1 function inh inconclusive
COc1ccc(C(C)=O)cc1COC(=O)Cc1cc(OC)c(OC)c(OC)c1	none
COc1ccccc1N1CCN(C(=O)c2cc(=O)c3c(C)cc(C)cc3o2)CC1	none
Cc1ccc(NC(=S)N2CCC(NC(=O)c3ccc(F)cc3)CC2)cc1C	none
Cc1cc(C(=O)COc2cccnc2[N+](=O)[O-])c(C)n1-c1ccccc1F	NS1 function inh inconclusive | Flu NS1 inh inactive
Cn1c(=O)n(-c2ccccc2)c(=O)c2c3c(sc21)COC(C)(C)C3	NS1 function inh 8.9µM | Flu NS1 inh inactive
CCCOc1ccc(/C(O)=C2/C(=O)C(=O)N(c3cc(C)on3)C2c2ccc(C(=O)OC)cc2)cc1 (configuration not stated)	NS1 function inh 10µM | Flu NS1 inh inactive
COc1ccccc1/C=C(\NC(=O)c1ccc(OC)c(OC)c1)C(=O)Nc1ccc([N+](=O)[O-])cc1	NS1 function inh 12.6µM | Flu NS1 inh inactive
CC(CC(=O)N1CCN(S(=O)(=O)c2ccc(Cl)cc2)CC1)n1cncn1 (configuration not stated)	none
CCN(CC)c1nc(N)n(CCSC(=S)N(C)C)c(=O)n1	NS1 function inh inconclusive | Flu NS1 inh inactive
CC(C)CC(C(=O)O)C(C)CC(=O)Nc1ccn(-c2ccccc2)n1 (configuration not stated)	SARS PLpro yeast inconclusive
Fc1ccc(Cl)cc1/C=N/n1cnnc1SCc1ccccc1	none
O=C1C(Cl)=C(N2CCCCCC2)C(=O)N1c1ccc(Cl)cc1	none
Cc1cc(O)cc2c1C1CCC3(C)C(=O)CCC3C1C=C2 (configuration not stated)	none (no result: SARS PLpro yeast, NS1 function inh)
CSCC[C@H](NC(=O)[C@H](Cc1ccccc1)n1c(=O)[nH]c2ccccc2c1=O)C(=O)NCC1CCC(C(=O)O)CC1 (some centres not stated)	NS1 function inh 11.2µM | Flu NS1 inh inactive
Cc1snnc1C(=O)NC(=S)Nc1ccccc1	none
C[C@H]1CN([C@@H](C)CO)C(=O)c2cccc(NS(=O)(=O)c3ccc(F)cc3)c2O[C@H]1CN(C)Cc1ccc(Cl)c(Cl)c1	none (no result: NS1 function inh)
O=C(O)CC/C(=C\c1cc([N+](=O)[O-])ccc1Cl)c1nc2ccccc2s1	none
CCC(C)Sc1ccc([C@H]2N[C@@](C)(C(=O)OC)[C@H]3C(=O)N(C)C(=O)[C@@H]23)cc1OC (some centres not stated)	none (no result: NS1 function inh)
CCOC(=O)C1=C(CSc2nc(-c3ccccc3)ccc2C#N)OC(N)=C(C#N)C1c1cccnc1 (configuration not stated)	NS1 function inh 10µM | Flu NS1 inh inactive
